The experiment deals with Vero E6 infected with SARS-CoV-2. As to the kind of experiment: inhibition of SARS-CoV-2 cytopathic effect; higher = more antiviral protection, active = above 15. As to conditions: 48 h. A general note: Damage to the host cells serves as the signal in cytopathic effect assays.

The source of these data is the supplement of paper PMC13380429.

As to `O=C(O)C(Cl)Cl` [dichloroacetate], the “inhibition of SARS-CoV-2 cytopathic effect” value (shortened to “inhibition”) by setting is: (1 nM) 4.14% (inactive); (8.33 nM) 1.34% (inactive); (100 nM) 2.35% (inactive); (833.33 nM) 0.22% (inactive); (10000 nM) 2.63% (inactive).

Turning to `NCC1(CC(=O)O)CCCCC1` [gabapentin], the “inhibition” value reads like this: (1 nM) -2.49% (inactive); (8.33 nM) 2.99% (inactive); (100 nM) -2.14% (inactive); (833.33 nM) 0.15% (inactive); (10000 nM) 2.27% (inactive).

In the case of `C[C@]12CC[C@@H]3c4ccc(OS(=O)(=O)O)cc4CC[C@H]3[C@@H]1CCC2=O` [estropipate], the “inhibition” value (1 nM) was -1.99% (inactive); the “inhibition” value (8.33 nM) was 1.92% (inactive); the “inhibition” value (100 nM) was 0.66% (inactive); the “inhibition” value (833.33 nM) was 1.96% (inactive); the “inhibition” value (10000 nM) is -6.12% (inactive).

As to `Cc1ccc(S(N)(=O)=O)cc1` [para-toluenesulfonamide], the “inhibition” value by setting is: (1 nM) 3.73% (inactive); (8.33 nM) 1.88% (inactive); (100 nM) 1.14% (inactive); (833.33 nM) 0.12% (inactive); (10000 nM) -5.38% (inactive).

On to `CN(C)CC/C=C1/c2ccccc2Sc2ccc(Cl)cc21` [chlorprothixene], for which the “inhibition” value is 5.54% (inactive) (1 nM); 3.98% (inactive) (8.33 nM); -4.95% (inactive) (100 nM); -3.59% (inactive) (833.33 nM); -1.82% (inactive) (10000 nM).

For `C[C@H](NC(=O)c1sccc1OCc1ccc(Cl)cc1)c1ccccc1`, the “inhibition” value is -2.57% (inactive) (1 nM); -2.87% (inactive) (8.33 nM); -1.08% (inactive) (100 nM); -1.14% (inactive) (833.33 nM); -0.53% (inactive) (10000 nM).

As for `CCOC(=O)[C@H](CCc1ccccc1)N[C@@H](C)C(=O)N1[C@H](C(=O)O)C[C@H]2CCCC[C@@H]21` [trandolapril], the “inhibition” value reads like this: (1 nM) -1.1% (inactive); (8.33 nM) -1.62% (inactive); (100 nM) -0.26% (inactive); (833.33 nM) -0.12% (inactive); (10000 nM) 1.62% (inactive).

In the case of `N#Cc1ccc(Oc2ccc3c(c2)COB3O)cc1` [crisaborole], the “inhibition” value (1 nM) was 0.74% (inactive); the “inhibition” value (8.33 nM) is 0.97% (inactive); the “inhibition” value (100 nM) was 1.46% (inactive); the “inhibition” value (833.33 nM) is -0.75% (inactive); the “inhibition” value (10000 nM) was 4.65% (inactive).

In the case of `C[C@H](CS)C(=O)N1CCC[C@H]1C(=O)O` [captopril], the “inhibition” value by setting is: (1 nM) -1.79% (inactive); (8.33 nM) 0.97% (inactive); (100 nM) -2.39% (inactive); (833.33 nM) -1.5% (inactive); (10000 nM) -0.97% (inactive).

Regarding `COc1cc(C[C@H]2C(=O)OC[C@@H]2Cc2ccc(OC)c(OC)c2)ccc1O` [arctigenin], the “inhibition” value reads like this: (1 nM) -2.79% (inactive); (8.33 nM) 0.36% (inactive); (100 nM) -2.78% (inactive); (833.33 nM) 0.01% (inactive); (10000 nM) 2.1% (inactive).

Take `COc1ccc2c(Oc3ccc(NC(=O)c4c(C)n(CC(C)(C)O)n(-c5ccccc5)c4=O)nc3)ccnc2c1`: the “inhibition” value (1 nM) is 2.46% (inactive); the “inhibition” value (8.33 nM) is 1.91% (inactive); the “inhibition” value (100 nM) is -0.28% (inactive); the “inhibition” value (833.33 nM) is -1.35% (inactive); the “inhibition” value (10000 nM) is -0.65% (inactive).

Turning to `Cc1ccc(S(=O)(=O)NC(=O)NN2CCCCCC2)cc1` [tolazamide], the “inhibition” value runs as follows: (1 nM) 1.07% (inactive); (8.33 nM) -0.36% (inactive); (100 nM) 0.85% (inactive); (833.33 nM) 1.43% (inactive); (10000 nM) 2.51% (inactive).

Take `O=C(O)Cc1ccc2c(c1)C(=O)c1ccccc1CO2` [isoxepac]: the “inhibition” value runs as follows: (1 nM) -4.41% (inactive); (8.33 nM) -3.03% (inactive); (100 nM) -6.78% (inactive); (833.33 nM) -4.01% (inactive); (10000 nM) 0.02% (inactive).

In the case of `CC(C)c1nnc(-c2ccc(-c3ccccc3)nc2)n1-c1cccc2nonc12`, the “inhibition” value was -5.81% (inactive) (1 nM); -4.31% (inactive) (8.33 nM); -0.24% (inactive) (100 nM); 0.55% (inactive) (833.33 nM); -1.7% (inactive) (10000 nM).

For the molecule `CN[C@@H](C)[C@H]1[C@H](O)C[C@@]2(C)[C@@H]3CC[C@H]4C(C)(C)[C@@H](NC)CC[C@@]45C[C@@]35CC[C@]12C` [cyclovirobuxin-D], the “inhibition” value is -0.38% (inactive) (1 nM); 2.73% (inactive) (8.33 nM); 3.9% (inactive) (100 nM); 2.48% (inactive) (833.33 nM); -7.38% (inactive) (10000 nM).

Consider `CCn1cc(C(=O)O)c(=O)c2cc(F)c(N3CCNC(C)C3)c(F)c21` (stereo not given) [lomefloxacin], for which the “inhibition” value (1 nM) was 0.57% (inactive); the “inhibition” value (8.33 nM) is -0.12% (inactive); the “inhibition” value (100 nM) was -1.13% (inactive); the “inhibition” value (833.33 nM) was 0.73% (inactive); the “inhibition” value (10000 nM) is -1.41% (inactive).

For the molecule `Cc1n[nH]c(C)c1Cc1sc2c(c1C(=O)N1C[C@H](O)CO1)c(=O)n(C)c(=O)n2CC(C)C`, the “inhibition” value is 1.42% (inactive) (1 nM); 3.88% (inactive) (8.33 nM); 0.66% (inactive) (100 nM); 1.3% (inactive) (833.33 nM); 1.69% (inactive) (10000 nM).

With `CCCCCCC[N+](CC)(CC)CCCCc1ccc(Cl)cc1` [clofilium], the “inhibition” value was 2.85% (inactive) (1 nM); 1.44% (inactive) (8.33 nM); 1.58% (inactive) (100 nM); 1.2% (inactive) (833.33 nM); 3.38% (inactive) (10000 nM).

In the case of `COc1ccc(C(=O)c2c(C)n(CCN3CCOCC3)c3cc(I)ccc23)cc1`, the “inhibition” value runs as follows: (1 nM) -3.57% (inactive); (8.33 nM) -3.84% (inactive); (100 nM) -3.42% (inactive); (833.33 nM) -0.63% (inactive); (10000 nM) 2.05% (inactive).

On to `c1ccc(C(O[C@@H]2CCCN(CCc3ccc4c(c3)OCO4)C2)c2ccccc2)cc1` [zamifenacin], for which the “inhibition” value is, setting by setting: (1 nM) 0.36% (inactive); (8.33 nM) 3.7% (inactive); (100 nM) 0.93% (inactive); (833.33 nM) -1.42% (inactive); (10000 nM) -1.64% (inactive).

With `CO[C@H]1C[C@H](O[C@@H]2/C(C)=C/C[C@@H]3C[C@@H](C[C@]4(CC[C@H](C)[C@@H](C5CCCCC5)O4)O3)OC(=O)[C@@H]3C=C(C)/C(=N/O)[C@H]4OC/C(=C\C=C\[C@@H]2C)[C@]43O)O[C@@H](C)[C@@H]1O` [selamectin], the “inhibition” value (1 nM) was -1.61% (inactive); the “inhibition” value (8.33 nM) was 0.4% (inactive); the “inhibition” value (100 nM) was -0.73% (inactive); the “inhibition” value (833.33 nM) is 2.72% (inactive); the “inhibition” value (10000 nM) was 16.1% (active).

In the case of `COc1ccc2[nH]c(-c3ccccc3)c(CCNC(C)=O)c2c1` [2-phenylmelatonin], the “inhibition” value by setting is: (1 nM) 0.42% (inactive); (8.33 nM) -1.88% (inactive); (100 nM) 0.56% (inactive); (833.33 nM) -2.59% (inactive); (10000 nM) -0.4% (inactive).

Turning to `C[N+](C)(C)NCCC(=O)O` [meldonium], the “inhibition” value is -1.15% (inactive) (1 nM); -0.85% (inactive) (8.33 nM); -2.99% (inactive) (100 nM); -0.28% (inactive) (833.33 nM); -2.51% (inactive) (10000 nM).

Turning to `COC(=O)N1CC[C@@H]2[C@H]1CCC[C@@]2(O)C#Cc1cccc(C)c1` [mavoglurant], the “inhibition” value is, setting by setting: (1 nM) 0.66% (inactive); (8.33 nM) -0.18% (inactive); (100 nM) 2.27% (inactive); (833.33 nM) -1.9% (inactive); (10000 nM) -0.19% (inactive).

Regarding `CC(=O)N(O)C/C=C/c1cccc(Oc2ccccc2)c1`, the “inhibition” value by setting is: (1 nM) 2.1% (inactive); (8.33 nM) 2.16% (inactive); (100 nM) 1.66% (inactive); (833.33 nM) -0.73% (inactive); (10000 nM) -2.02% (inactive).

On to `COc1cc2c(NC3CCN(C)CC3)nc(N3CCCN(C)CC3)nc2cc1OCCCN(C)C`, for which the “inhibition” value is, setting by setting: (1 nM) 2.93% (inactive); (8.33 nM) 3.22% (inactive); (100 nM) 3.09% (inactive); (833.33 nM) 3.57% (inactive); (10000 nM) 4.51% (inactive).

For the molecule `Cc1cccc(C)c1NC(=O)C[N+](C)(C)C`, the “inhibition” value was -1.32% (inactive) (1 nM); 0.36% (inactive) (8.33 nM); 0.02% (inactive) (100 nM); -0.1% (inactive) (833.33 nM); 0.5% (inactive) (10000 nM).

Consider `C=Cc1c(C)c2cc3nc(c(CC(=O)O)c4[n-]c(cc5nc(cc1[n-]2)C(C)=C5CC)c(C)c4C(=O)O)[C@@H](CCC(=O)O)[C@@H]3C.[Cu+2]` [chlorophyllin-copper], for which the “inhibition” value reads like this: (1 nM) -0.37% (inactive); (8.33 nM) 2.9% (inactive); (100 nM) -1.68% (inactive); (833.33 nM) -0.25% (inactive); (10000 nM) -2.81% (inactive).

For `Cc1c(C)c2c(c(C)c1O)CCC(C)(COc1ccc(CC3SC(=O)NC3=O)cc1)O2` (stereo not given) [troglitazone], the “inhibition” value is, setting by setting: (1 nM) 1.07% (inactive); (8.33 nM) 1.5% (inactive); (100 nM) 1.01% (inactive); (833.33 nM) 2.48% (inactive); (10000 nM) 5.84% (inactive).
